Screening data: PubChem, National Center for Advancing Translational Sciences (NCATS)
An excerpt weighted towards active compounds, which were near 21% of everything screened.
Pf growth 96h = inhibits malaria parasite growth, 96 h; actives 6.9% (n = 320,000); AID 504834; P. falciparum luciferase reporter growth, 96 h; Potency, µM (series often up to 28.7 µM), for the others: at the highest dose activity change, negative = inhibition, most hits filed as inhibitors; further: potency means the concentration at half of the fitted maximal effect; on the % scale 0 is the no-effect control and ±100 the full control effect
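P. falciparum expressing integrated firefly luciferase grown in erythrocytes (2% hematocrit, 0.05% parasitemia final) with compounds for 96 hours at 37 C, 5% CO2. Growth inhibition read as loss of luminescence after adding luciferase detection reagent.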
CHX counter = counter-screen hit for Shiga toxin inhibitors, cycloheximide. cell reporter, cycloheximide protein synthesis inhibition counterscreen. max response, %. actives 12% (n = 300,000). AID 2314; in the data active means max response mostly above about 13%, no sharp cut-off; inactive means mostly below about 14%; further: read at 38.3 µM for the half of the compounds with a filed dose; 0% is about no effect
Shiga inhibitor = inhibitors of Shiga toxin in Vero cells | Vero cells, Shiga toxin protein synthesis inhibition reporter | AID 2315 | actives 9.2% (n = 290,000) | inhibition, % at 38.7 µM; in the data active means inhibition mostly above about 28%, no sharp cut-off; inactive means mostly below about 43%; further: 0% is about no effect
Pf growth 48h = P. falciparum growth inhibition at 48 hours (one generation); actives 5.9% (n = 310,000); AID 504832; Potency, µM (doses to about 28.7 µM), for the others: at the highest dose activity change, negative = inhibition, most hits filed as inhibitors; P. falciparum luciferase growth in erythrocytes, 48 h; further: potency means the concentration at half of the fitted maximal effect; on the % scale 0 is the no-effect control and ±100 the full control effect
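Erythrocytes infected with P. falciparum carrying an integrated firefly luciferase reporter (2% hematocrit, 0.1% parasitemia final) were exposed to compounds in RPMI 1640 with 0.5% Albumax at 37 C, 5% CO2. Growth inhibition was scored as reduced luminescence.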
NS1 inh = inhibitors of influenza NS1 protein function; Potency, µM (series often up to 46.1 µM), for inactives: at the top dose activity, positive = more growth; actives 0.4% (n = 270,000); calls by dose curve; further: potency means the concentration at half of the fitted maximal effect; actives are rising curves; nearly all actives have a fitted effect of over 50% in size
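A cell-based growth assay was used: compounds that relieve NS1-induced slow growth of budding yeast raise OD600. Assay medium was yeast nitrogen base with ammonium sulphate and -URA supplement, pH 6.0, with 2% galactose.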
* = called active by the depositor; i = inactive; ? = inconclusive; nt = no result shown; + = active, no number; [ ] = dose if it differs, or a comment. Unless noted, the call rests on the fitted dose curve; in most records, active means well fitted inhibition curve with a large enough effect; inconclusive means small, poorly fitted or top-dose-only effect, or another doubt; inactive means no such curve, though single readings can be large or run the other way.

SMILES	Pf growth 96h	CHX counter	Shiga inhibitor	Pf growth 48h	NS1 inh
Nc1c(C(=O)c2ccccc2)oc2ccc([N+](=O)[O-])cc12	186.9%	25.8*	41.1*	-17.0%	-3.7%
O=C(Nc1cccc(-c2ccc(N3CCOCC3)nn2)c1)c1ccccc1	37.4%	nt	nt	73.3%	nt
CON(C)c1nc(OCCNC(=O)OCc2ccc(Cl)cc2Cl)nc(N(C)C)n1	-4.4%	-2.2	-16.0	-6.1%	-22.5%
S=C1NCN(C2CCCCC2)CN1CCc1ccccc1	1.85µM*	-0.7	-4.6	4.65µM*	0.0%
Cc1ccc2[nH]c(CN3CCC(CO)(CC4CCCCO4)CC3)c(C)c2c1 (stereo unspecified)	?	-3.4	-1.6	9.28µM*	-3.5%
O=C(COC(=O)c1ccc(S(=O)(=O)N2CCCCC2)cc1)Nc1ccccc1	12.4%	nt	nt	30.6%	nt
CN(C)C1=NC(=O)/C(=C/c2ccc(-c3ccc(S(N)(=O)=O)cc3)o2)S1	-11.8%	-4.2	-7.1	7.2%	7.1%
CC(C)NC(=O)CC(=O)N/N=C/c1c(F)cccc1Cl	?	4.2	-1.5	32.2%	4.5%
Oc1ccc(-c2[nH]ncc2-c2cnn(-c3ccccc3)c2)c(O)c1	?	-0.9	20.3	0.0%	nt
CCOC(=O)c1ccc(NC(=O)CSc2nnc(Cc3cccs3)n2C)cc1	8.28µM*	-1.1	-2.8	?	-34.4%
Cc1ccc(C(=O)NCCn2cc(SCC(=O)Nc3nnc(C)s3)c3ccccc32)cc1	4.15µM*	7.6	-6.6	nt	1.7%
Cc1ccc(CCNS(=O)(=O)c2cc3c(cc2Cl)NC(=O)CO3)cc1	?	-1.2	-2.8	20.2%	6.7%
O=S(=O)(NCCNS(=O)(=O)c1cccs1)c1cccs1	?	-2.7	-4.3	-4.4%	-0.5%
CSCCC(NC(=O)c1ccccc1)C(=O)N1CC=C(c2ccccc2)CC1 (stereo unspecified)	?	10.6	10.7	9.28µM*	-15.1%
COC(=O)c1cccc(NC(=O)c2onc3c2CCCC3)c1	335.5%	99.1*	+	292.2%	-19.3%
CCC(C)NC(=O)CSC1=Nc2ccccc2C2=NC(CC(=O)NCc3ccc(F)cc3)C(=O)N12 (stereo unspecified)	?	-3.0	-4.9	13.1µM*	7.4%
Cc1ccc2c(c1)N(CC(=O)NCC1COc3ccccc3O1)C(=O)CO2 (stereo unspecified)	nt	nt	nt	nt	-3.3%
CCN(CC)C(=O)c1[nH]cnc1C(=O)N[C@@H](CCCCNC(=O)OC(C)(C)C)C(=O)OC(C)(C)C	?	0.7	14.4	?	1.7%
CCOCC(=O)Nc1cc(C(=O)OC)cc(C(=O)OC)c1	32.7%	6.9	8.6	28.2%	3.3%
Cc1cnc(C(=O)OCC(=O)c2ccc(-c3ccccc3)cc2)cn1	?	-1.7	-12.6	1.7%	-5.2%
O=C(O)c1ccc(OCCN2CCCC2=O)cc1	-0.8%	-2.2	-2.2	-1.8%	22.9%
CC(C)(C)c1ccc(C(=O)NC(=S)NNC(=O)COc2ccccc2)cc1	0.0%	16.5*	60.6	39.0%	-58.4%
CCOC(=O)C1(CCCc2ccccc2)CCN(C(=O)CCC2=NNC(=O)CC2)CC1	5.6%	2.3	5.9	-26.5%	2.4%
Cc1ccc(Sc2ccc(NC(=O)CCl)cc2)cc1C	0.828µM*	11.3*	18.4*	1.47µM*	-45.9%
COc1ccc2c(c1)C1=NN(/C(C)=C/C(C)=O)C(c3ccc(F)cc3)C1CC2 (stereo unspecified)	34.2%	30.9*	94.5*	0.0%	-7.8%
SMILES	Pf growth 96h	CHX counter	Shiga inhibitor	Pf growth 48h	NS1 inh
COc1ccc(C(=O)Nc2ccc3nc(C)c(C)nc3c2)cc1	0.8%	39.0*	129.3*	-10.5%[0.00184 µM]	-11.5%
COc1cccc(C2CC(c3cccs3)=NN2C(=O)CSC2=NN3CCCC(=O)N=C3S2)c1OC (stereo unspecified)	0.465µM*	-4.3	10.3	7.38µM*	-11.3%
CCC(C)C(=O)Nc1nc2ccc(OC)cc2s1 (stereo unspecified)	72.2%	41.8*	70.7*	64.5%	6.2%
Cc1[nH][nH]c(=O)c1C(c1ccc(-c2cccc(C(=O)O)c2)o1)c1c(C)[nH][nH]c1=O	0.0%	58.5*	74.4*	14.0%	9.2%
Cc1cccc(N2CCN(C(=O)c3ccc(N4CCCC4=O)cc3)CC2)c1C	nt	-1.7	-14.6	?	-7.1%
CCOC(=O)C1(CCOc2ccccc2)CCN(Cc2ccc3c(c2)OCCO3)CC1	3.6%	-0.6	-15.5	?	-8.8%
